Experimental data as given in PubChem BioAssay (Tox21).
Inconclusive results are not listed. The source made the active and inactive calls. Unless noted, the call rests on the fitted dose curve; in most records, active means well fitted curve in the direction sought with a large enough effect in the repeat runs; inconclusive means weak or mixed curves; inactive means no such curve, though single readings can be large; an effect the other way counts as inactive or inconclusive.

Assays:
[1] = target: Thyrotropin receptor (Homo sapiens) (UniProt P16473); test: qHTS assay to identify small molecule antagonists of the thyroid stimulating hormone receptor (TSHR) signaling pathway (AID 1259385; calls by dose curve; further: nearly all actives have a fitted effect of over 20% in size)
Procedure, shortened: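 TSHR-HEK293 cells (800/well) plated 18 h, then compounds with Ro20-1724 and TSH at 1.5 ng/mL final, 30 min at room temperature. cAMP quantified by HTRF (cAMP-d2/anti-cAMP-cryptate, 1 h); 15 concentrations in triplicate.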

[2] = qHTS assay to identify small molecule agonists of the estrogen receptor alpha (ER-alpha) signaling pathway in the presence of an antagonist - cell viability counter screen (AID 1259386);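 further: series mostly up to about 92 µM; cells exposed to compounds for 22 h at 37 °C before the viability read; nearly all actives have a fitted effect of over 30% in size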
Procedure, shortened: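 The test measures whether compounds kill ER-alpha reporter cells (VM7Luc4E2) under antagonist co-treatment (ICI-182,780, 10.0nM). Fluorescence from CellTiter-Fluor is read after a 22hr exposure.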

[3] = target: Progesterone receptor (Homo sapiens) (UniProt P06401); test: qHTS assay to identify small molecule agonists of the progesterone receptor (PR) signaling pathway (AID 1346784; calls by dose curve; further: nearly all actives have a fitted effect of over 30% in size)
Procedure, shortened: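 Agonist mode, quantitative HTS format in a HEK 293T line expressing a UAS-controlled beta-lactamase reporter; 16 hr compound exposure at 37C in 2% charcoal-stripped FBS, then LiveBLAzer B/G FRET fluorescence.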

[4] = target: Progesterone receptor (Homo sapiens) (UniProt P06401); test: qHTS assay to identify small molecule antagonists of the progesterone receptor (PR) signaling pathway (AID 1346795; active means well fitted inhibition curve with a large enough effect in the signal ratio in the repeat runs, not every such curve was filed as active; the % refers to the signal ratio)
Procedure, shortened: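 HEK293T PR-UAS-bla reporter cells in charcoal-stripped serum (2%) received compound after a 6 hr settling period, followed by R5020 agonist at 1 nM final; 16 hr incubation preceded the FRET substrate step and fluorescence measurement.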

[5] = qHTS assay to identify small molecule antagonists of the progesterone receptor (PR) signaling pathway - cell viability counter screen (AID 1346798); further: series mostly up to about 92 µM; nearly all actives have a fitted effect of over 50% in size
Procedure, shortened: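 Same-well multiplex: after 16 hr at 37C with compound and R5020 stimulation, HEK293T cells carrying a UAS-bla reporter received LiveBLAzer substrate (2 hr RT), then CellTiter-Glo (30 min RT) for luminescent viability.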

[6] = qHTS assay to identify small molecule agonists of the progesterone receptor (PR) signaling pathway - cell viability counter screen (AID 1346799; calls by dose curve; further: nearly all actives have a fitted effect of over 45% in size)
Procedure, shortened: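 Counter screen for cytotoxicity: compound-treated PR-UAS-bla HEK293T cells (16 hr, 37C, 5% CO2) were assayed with CellTiter-Glo, luminescence measured after 30 min at room temperature.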

[7] = qHTS assay to identify small molecule antagonists of the TGF-beta/Smad signaling pathway - cell viability counter screen (AID 1346824); further: nearly all actives have a fitted effect of over 50% in size
Procedure, shortened: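 SBE-bla HEK 293T cells, incubated overnight, then compound plus 0.25 ng/mL TGF-beta1 (stock added) for 5 hr at 37 C. Viability was read in the same wells by CellTiter-Glo luminescence after 30 min at room temperature.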

[8] = qHTS assay to identify small molecule agonists of the TGF-beta/Smad signaling pathway - cell viability counter screen (AID 1346829); further: top concentration of the series differs between compounds; nearly all actives have a fitted effect of over 45% in size
Procedure, shortened: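 After overnight seating at 37 C and 5% CO2, reporter cells got compounds for 5 hr and FRET substrate for 2 hr; cell viability then came from CellTiter-Glo luminescence.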

[9] = qHTS assay to identify small molecule agonists of the TGF-beta/Smad signaling pathway (AID 1346859; active means well fitted activation curve with a large enough effect in the signal ratio in the repeat runs, not every such curve was filed as active; the % refers to the signal ratio; further: series mostly up to about 77 µM)
Procedure, shortened: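 Smad-responsive beta-lactamase reporter cells (HEK 293T) received compounds from DMSO stocks after overnight attachment, were incubated 5 hr, then treated 2 hr with FRET substrate before dual-emission fluorescence measurement (405 nm excitation).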

[10] = target: Thyrotropin-releasing hormone receptor (Homo sapiens) (UniProt P34981); test: qHTS assay to identify small molecule agonists of the thyrotropin-releasing hormone receptor (TRHR) signaling pathway (AID 1346891; calls by dose curve;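 further: HEK293 cells expressing TRHR with calcium dye readout; series mostly up to about 58 µM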)
Procedure, shortened: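 Agonist-mode calcium mobilisation screen: TRHR-transfected HEK293 cells cultured overnight (18 h), dye-loaded for 2 h at 37 °C, exposed to compounds, and monitored by fluorescence for 3 min.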

[11] = Caspase-3/7 induction in HepG2 cells by small molecules, qHTS assay (AID 1346978); further: nearly all actives have a fitted effect of over 15% in size
Procedure, shortened: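 Wild-type HepG2 cells, 2,000/well, settled 5 hr at 37 C and 5% CO2, then compound-treated for 17 hr; caspase-3/7 activity read by luminescent Caspase-Glo 3/7 after 30 min at room temperature.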

[12] = Caspase-3/7 induction in CHO-K1 cells by small molecules, qHTS cell viability counter screen (AID 1346979); further: nearly all actives have a fitted effect of over 35% in size
Procedure, shortened: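 In the same wells as the caspase read, viability of compound-treated wild-type CHO-K1 cells was assessed using CellTiter-Fluor, added after 16hr at 37C and measured by fluorescence following 1hr further incubation.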

[13] = Caspase-3/7 induction in CHO-K1 cells by small molecules, qHTS assay (AID 1346980); further: nearly all actives have a fitted effect of over 15% in size
Procedure, shortened: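 Wild-type CHO-K1 cells exposed to compounds for 17hr at 37 C, 5% CO2. Caspase-3/7 activity then measured by Caspase-Glo 3/7 luminescence after 30min at room temperature.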

[14] = Caspase-3/7 induction in HepG2 cells by small molecules, qHTS cell viability counter screen (AID 1346981); further: series mostly up to about 92 µM; nearly all actives have a fitted effect of over 30% in size
Procedure, shortened: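 Treatment of HepG2 cells with DMSO-delivered compounds ran 16 hr at 37 C following a 5-hr pre-incubation of 2,000 cells/well. CellTiter-Fluor fluorescence, read after 1 hr, served as the viability measure in a qHTS format.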

[15] = target: Nuclear receptor subfamily 1 group I member 2 (Homo sapiens) (UniProt O75469); test: Human pregnane X receptor (PXR) small molecule agonists, qHTS assay (AID 1346982); further: nearly all actives have a fitted effect of over 35% in size; further: potency means the concentration at half of the fitted maximal effect
Procedure, shortened: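 Stable HepG2 line reporting PXR-mediated CYP3A4 expression via luciferase. Treatment: 24 hr with compounds in DMSO at 37 C. Detection: ONE-Glo luminescence.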

[16] = target: Nuclear receptor subfamily 1 group I member 2 (Rattus norvegicus) (UniProt Q9R1A7); test: Rat pregnane X receptor (rPXR) activation by small molecules, qHTS assay (AID 1346983); conditions: rPXR luciferase reporter cells, One-Glo luminescence, 24 h; max activation: hits give high values; further: nearly all actives have a fitted effect of over 20% in size
Procedure, shortened: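 Cell-based rPXR activation assay: rPXR cells, 2,000 per well, rested 5hr at 37 C, then exposed to compounds in DMSO for 24 hr at 37 C. Luciferase activity read by One-Glo luminescence after 30 min at room temperature.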

[17] = target: Nuclear receptor subfamily 1 group I member 2 (Homo sapiens) (UniProt O75469); test: CYP3A4 induction through human pregnane X receptor (PXR) by small molecules, qHTS assay (AID 1346984); further: nearly all actives have a fitted effect of over 40% in size
Procedure, shortened: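 After 24 h at 37C with compound, DPX-2 cells (HepG2, co-transfected PXR response element and CYP3A4 promoter-luciferase) got 3uM final P450-Glo Luciferin-IPA for 3 h; One-Glo luminescence followed.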

[18] = target: Nuclear receptor subfamily 1 group I member 2 (Homo sapiens) (UniProt O75469); test: Human pregnane X receptor (PXR) activation by small molecules, qHTS assay (AID 1346985); further: nearly all actives have a fitted effect of over 40% in size
Procedure, shortened: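 DPX-2 cells (HepG2 co-transfected with a PXR response element and a CYP3A4-promoter luciferase construct) were seeded at 2,000 per well, rested 5 hr at 37C, then exposed to DMSO-dissolved compounds for 24 hr. Activation was read as luciferase luminescence.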

[19] = target: Thyrotropin-releasing hormone receptor (Homo sapiens) (UniProt P34981); test: qHTS assay to identify small molecule antagonists of the thyrotropin-releasing hormone receptor (TRHR) signaling pathway (AID 1346877; active means well fitted inhibition curve with a large enough effect in the repeat runs, not every such curve was filed as active; further: series mostly up to about 51 µM)
Procedure, shortened: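 Overnight-plated (18 h, 37 °C) HEK293 cells expressing TRHR were dye-loaded 2 h, treated with compound, then stimulated with TRH at 1 nM final. Fluorescence intensity was captured every second for 3 min.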

[20] = Human pregnane X receptor (PXR) small molecule agonists, qHTS cell viability counter screen (AID 1346977); further: nearly all actives have a fitted effect of over 50% in size
Procedure, shortened: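 Measures live-cell protease fluorescence (CellTiter-Fluor) in PXR-Luc HepG2 cells treated 24hr with compounds at 37C. Cells had 5hr to attach before pin transfer of DMSO solutions.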
On the % scale 0 is the no-effect control and ±100 the full control effect.

Chain of Nuclear receptor subfamily 1 group I member 2 (Homo sapiens) (O75469 whole entry, looked up): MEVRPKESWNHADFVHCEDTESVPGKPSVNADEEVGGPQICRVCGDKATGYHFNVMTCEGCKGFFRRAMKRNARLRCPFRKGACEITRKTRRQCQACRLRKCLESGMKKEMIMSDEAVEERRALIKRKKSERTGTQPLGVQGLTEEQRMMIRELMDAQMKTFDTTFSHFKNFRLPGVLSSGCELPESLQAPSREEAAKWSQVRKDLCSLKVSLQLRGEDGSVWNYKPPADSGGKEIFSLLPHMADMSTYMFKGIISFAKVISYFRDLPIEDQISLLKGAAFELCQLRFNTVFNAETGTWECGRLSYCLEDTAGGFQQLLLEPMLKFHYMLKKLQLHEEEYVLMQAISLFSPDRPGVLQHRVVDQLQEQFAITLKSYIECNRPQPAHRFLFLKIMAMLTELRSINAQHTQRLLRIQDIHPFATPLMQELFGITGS
Chain of Nuclear receptor subfamily 1 group I member 2 (Rattus norvegicus) (Q9R1A7 whole entry, looked up): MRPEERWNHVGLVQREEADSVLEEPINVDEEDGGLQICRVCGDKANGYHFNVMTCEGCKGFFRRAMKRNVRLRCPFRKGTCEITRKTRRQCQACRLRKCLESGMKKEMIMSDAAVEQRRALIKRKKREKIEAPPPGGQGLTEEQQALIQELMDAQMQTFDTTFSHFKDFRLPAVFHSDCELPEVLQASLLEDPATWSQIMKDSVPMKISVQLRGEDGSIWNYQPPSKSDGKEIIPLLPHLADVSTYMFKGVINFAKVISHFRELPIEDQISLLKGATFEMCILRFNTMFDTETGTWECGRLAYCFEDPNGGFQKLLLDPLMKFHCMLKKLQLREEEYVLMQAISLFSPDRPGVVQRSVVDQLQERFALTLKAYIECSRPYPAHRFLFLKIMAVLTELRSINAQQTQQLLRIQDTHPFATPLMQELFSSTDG
Chain of Thyrotropin-releasing hormone receptor (Homo sapiens) (P34981 whole entry, looked up): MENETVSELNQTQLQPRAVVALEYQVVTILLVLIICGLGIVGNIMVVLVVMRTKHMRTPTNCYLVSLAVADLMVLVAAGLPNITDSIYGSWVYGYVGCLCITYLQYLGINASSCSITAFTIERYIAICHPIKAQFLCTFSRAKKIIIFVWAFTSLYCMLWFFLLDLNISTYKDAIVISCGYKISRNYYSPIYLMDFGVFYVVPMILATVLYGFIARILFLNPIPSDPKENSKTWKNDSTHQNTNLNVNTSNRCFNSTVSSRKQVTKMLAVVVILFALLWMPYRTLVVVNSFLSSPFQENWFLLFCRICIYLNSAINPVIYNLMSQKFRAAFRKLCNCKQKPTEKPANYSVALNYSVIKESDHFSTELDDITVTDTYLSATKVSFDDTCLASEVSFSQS
Chain of Thyrotropin receptor (Homo sapiens) (P16473 whole entry, looked up): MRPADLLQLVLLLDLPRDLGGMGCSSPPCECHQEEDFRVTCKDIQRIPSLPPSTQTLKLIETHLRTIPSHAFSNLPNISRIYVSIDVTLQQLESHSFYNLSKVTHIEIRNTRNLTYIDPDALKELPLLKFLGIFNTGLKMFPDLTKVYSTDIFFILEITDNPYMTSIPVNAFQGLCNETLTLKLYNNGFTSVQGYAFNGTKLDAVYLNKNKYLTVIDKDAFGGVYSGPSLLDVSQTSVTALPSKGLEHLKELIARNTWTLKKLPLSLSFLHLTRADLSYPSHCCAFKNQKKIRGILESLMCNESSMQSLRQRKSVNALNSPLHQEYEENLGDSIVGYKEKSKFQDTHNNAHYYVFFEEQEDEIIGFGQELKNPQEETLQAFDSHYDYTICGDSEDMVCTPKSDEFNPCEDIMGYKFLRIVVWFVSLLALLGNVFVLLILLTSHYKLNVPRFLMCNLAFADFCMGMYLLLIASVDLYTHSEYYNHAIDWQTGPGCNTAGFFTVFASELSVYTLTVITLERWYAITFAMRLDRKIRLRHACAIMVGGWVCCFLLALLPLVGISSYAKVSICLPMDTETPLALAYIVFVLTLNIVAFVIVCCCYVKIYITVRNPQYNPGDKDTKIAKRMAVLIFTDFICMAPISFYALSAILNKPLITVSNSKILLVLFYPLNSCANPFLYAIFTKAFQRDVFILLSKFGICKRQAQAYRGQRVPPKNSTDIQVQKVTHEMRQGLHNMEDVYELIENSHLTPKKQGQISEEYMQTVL
Chain of Progesterone receptor (Homo sapiens) (P06401 whole entry, looked up): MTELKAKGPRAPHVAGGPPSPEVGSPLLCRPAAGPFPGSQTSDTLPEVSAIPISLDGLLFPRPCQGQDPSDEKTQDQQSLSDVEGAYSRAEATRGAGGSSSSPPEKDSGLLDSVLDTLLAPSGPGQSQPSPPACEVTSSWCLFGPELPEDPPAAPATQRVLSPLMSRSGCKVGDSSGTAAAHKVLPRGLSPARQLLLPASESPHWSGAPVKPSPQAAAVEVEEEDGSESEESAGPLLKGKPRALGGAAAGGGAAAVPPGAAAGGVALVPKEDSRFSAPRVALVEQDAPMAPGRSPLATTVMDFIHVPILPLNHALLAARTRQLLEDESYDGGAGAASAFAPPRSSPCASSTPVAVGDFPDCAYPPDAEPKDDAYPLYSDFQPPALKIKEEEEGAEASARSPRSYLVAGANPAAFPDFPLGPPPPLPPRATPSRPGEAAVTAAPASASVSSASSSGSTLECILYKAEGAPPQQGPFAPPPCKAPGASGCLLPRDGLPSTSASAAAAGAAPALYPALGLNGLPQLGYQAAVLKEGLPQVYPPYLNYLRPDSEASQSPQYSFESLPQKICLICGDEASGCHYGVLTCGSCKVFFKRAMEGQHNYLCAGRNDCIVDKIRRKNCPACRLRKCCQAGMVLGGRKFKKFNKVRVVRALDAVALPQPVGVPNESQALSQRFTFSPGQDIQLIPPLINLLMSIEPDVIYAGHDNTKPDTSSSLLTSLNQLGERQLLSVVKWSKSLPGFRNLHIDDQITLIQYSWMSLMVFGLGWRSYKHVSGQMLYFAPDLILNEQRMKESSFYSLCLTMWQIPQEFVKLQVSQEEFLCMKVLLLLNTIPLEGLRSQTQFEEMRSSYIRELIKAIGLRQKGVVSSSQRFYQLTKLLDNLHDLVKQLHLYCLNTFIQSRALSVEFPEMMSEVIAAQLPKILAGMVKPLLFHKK

CCN(CC)CCNC(=O)COc1ccc(Cl)cc1
inactive: Potency [1] | Potency [2] | Potency [3] | Potency [4] | Potency [5] | Potency [6] | outcome [7] | outcome [8] | outcome [9] | Potency [10] | Potency [11] | Potency [12] | outcome [13] | Potency [14] | Potency [15] | max activation [16] -3.06% | Potency [17] | Potency [18]

COc1ccccc1N1CCN(CCCNc2cc(=O)n(C)c(=O)n2C)CC1
inactive: Potency [1] | Potency [2] | Potency [3] | Potency [4] | Potency [5] | Potency [6] | outcome [7] | outcome [8] | outcome [9] | outcome [19] | Potency [10] | Potency [20] | Potency [12] | outcome [13] | Potency [14] | Potency [15] | max activation [16] -1.3% | Potency [17] | Potency [18]

O=C1CCCc2ccccc21
inactive: Potency [1] | Potency [2] | Potency [3] | Potency [4] | Potency [5] | Potency [6] | outcome [7] | outcome [8] | outcome [9] | Potency [20] | Potency [11] | Potency [12] | outcome [13] | Potency [14]
active: Potency [15] 39 µM

Cc1cn([C@@H]2O[C@H](CO)[C@@H](O)[C@@H]2F)c(=O)[nH]c1=O
inactive: Potency [1] | Potency [2] | Potency [3] | Potency [4] | Potency [5] | Potency [6] | outcome [7] | outcome [8] | outcome [9] | outcome [19] | Potency [10] | Potency [20] | Potency [11] | Potency [12] | outcome [13] | Potency [14] | Potency [15]

CCNCCO
inactive: Potency [1] | Potency [2] | Potency [3] | Potency [4] | Potency [5] | Potency [6] | outcome [7] | outcome [8] | outcome [9] | outcome [19] | Potency [10] | Potency [20] | Potency [11] | Potency [12] | outcome [13] | Potency [14] | Potency [15]

Cc1onc(-c2ccccc2)c1C(=O)Cl
inactive: Potency [1] | Potency [2] | Potency [3] | Potency [4] | Potency [5] | Potency [6] | outcome [7] | outcome [8] | outcome [9] | outcome [19] | Potency [10] | Potency [20] | Potency [11] | Potency [12] | outcome [13] | Potency [14] | Potency [15]

C=CCCCCCCCCO
inactive: Potency [1] | Potency [2] | Potency [3] | Potency [4] | Potency [5] | Potency [6] | outcome [7] | outcome [8] | outcome [9] | outcome [19] | Potency [10] | Potency [20] | Potency [11] | Potency [12] | outcome [13] | Potency [14] | Potency [15]

CCC1(C)NC(=O)NC1=O (stereo not given)
inactive: Potency [1] | Potency [2] | Potency [3] | Potency [4] | Potency [5] | Potency [6] | outcome [7] | outcome [8] | outcome [9] | outcome [19] | Potency [10] | Potency [20] | Potency [11] | Potency [12] | outcome [13] | Potency [15]

CC/C=C\CCOC(=O)C(C)C
inactive: Potency [1] | Potency [2] | Potency [3] | Potency [4] | Potency [5] | Potency [6] | outcome [7] | outcome [8] | outcome [9] | outcome [19] | Potency [10] | Potency [20] | Potency [11] | Potency [12] | outcome [13] | Potency [15]

CC(=O)Nc1ccc(C)c(Cl)c1
inactive: Potency [1] | Potency [2] | Potency [3] | Potency [4] | Potency [5] | Potency [6] | outcome [7] | outcome [8] | outcome [9] | outcome [19] | Potency [10] | Potency [20] | Potency [11] | Potency [12] | outcome [13] | Potency [14]

CS(=O)(=O)c1ccc([C@@H](O)[C@@H](CF)NC(=O)C(Cl)Cl)cc1
inactive: Potency [1] | Potency [2] | Potency [3] | Potency [4] | Potency [5] | Potency [6] | outcome [7] | outcome [8] | outcome [9] | outcome [19] | Potency [10] | Potency [20] | Potency [11] | Potency [12] | outcome [13] | Potency [15] | max activation [16] -1.93% | Potency [17] | Potency [18]

COC(=O)/C=C(/C)N
inactive: Potency [1] | Potency [2] | Potency [3] | Potency [4] | Potency [5] | Potency [6] | outcome [7] | outcome [8] | outcome [9] | outcome [19] | Potency [10] | Potency [20] | Potency [12] | outcome [13] | Potency [14] | Potency [15]

C=CC1CO1 (stereo not given)
inactive: Potency [1] | Potency [2] | Potency [3] | Potency [4] | Potency [5] | Potency [6] | outcome [7] | outcome [8] | outcome [9] | outcome [19] | Potency [10] | Potency [20] | Potency [11] | Potency [12] | outcome [13] | Potency [15]

CCCNC(C)C(=O)Nc1c(C)csc1C(=O)OC (stereo not given)
inactive: Potency [1] | Potency [2] | Potency [3] | Potency [4] | Potency [5] | Potency [6] | outcome [7] | outcome [8] | outcome [9] | Potency [20] | Potency [11] | Potency [12] | outcome [13] | Potency [14] | Potency [15] | max activation [16] -1.55% | Potency [17] | Potency [18]

CCCCNCCCC
inactive: Potency [1] | Potency [2] | Potency [3] | Potency [4] | Potency [5] | Potency [6] | outcome [7] | outcome [8] | outcome [9] | Potency [10] | Potency [20] | Potency [11] | Potency [12] | outcome [13] | Potency [14] | Potency [15]

O=C(CCCl)NCc1ccccc1
inactive: Potency [1] | Potency [2] | Potency [3] | Potency [4] | Potency [5] | Potency [6] | outcome [7] | outcome [8] | outcome [9] | outcome [19] | Potency [10] | Potency [20] | Potency [11] | Potency [12] | outcome [13] | Potency [14] | Potency [15]
